Assay results taken from PubChem BioAssay AID651956 (Broad Institute, 2012).
Entries with a potency or affinity are not part of this list. Records with an inconclusive call do not appear. Calls of active or inactive are those of the source.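 How the source made its calls: active means in every test run, a fitted half-maximal concentration for signal decrease at or below twice the highest tested concentration; inconclusive means runs disagree, flat 30 to 70% decrease, or poor fit; inactive means the rest.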

assay: activation of miR-122 Renilla sensor silencing – cell-based, Huh7 psiCHECK-miR122, Renilla luciferase, cherry-picked, dose response (AID 651956); details: Huh7 psiCHECK-miR122 Renilla luciferase reporter, 48 h; series mostly up to 35 µM

Question: For `O=C(CC(F)(F)F)N1C[C@@H]2[C@H](c3ccccc31)[C@@H](CO)N2C(=O)C1CCCC1`, which outcome is on record?
Answer: The outcome was “inactive”.

Question: Which outcome does the source give for `CNC(=O)C[C@H]1CC[C@@H]2[C@H](COc3ccc(NC(=O)Nc4cccc(F)c4)cc3C(=O)N2C)O1` here?
Answer: Its outcome is “inactive”.

Question: Which outcome does the source give for `CC(C)NC(=O)N1C[C@@H]2[C@H](c3ccccc31)[C@@H](CO)N2C(=O)c1cccnc1` here?
Answer: The outcome was “inactive”.

Question: For `COc1ccc(-c2nc(NC(=O)CSc3nnc(C)s3)ns2)cc1`, which outcome is on record?
Answer: The outcome was “inactive”.

Question: With `COC(=O)c1cc(NS(=O)(=O)c2ccc3c(c2)CCC(=O)N3)cc(C(=O)OC)c1` as the molecule, how does the outcome read?
Answer: The outcome was “inactive”.

Question: For `Cc1cc(C(=O)Nc2ccc3c(c2)C(=O)N(C)[C@H]2CC[C@H](CC(=O)N[C@H](C)c4ccccc4)O[C@H]2CO3)no1`, which outcome is on record?
Answer: Its outcome is “inactive”.

Question: For `C/C=C/c1ccc([C@@H]2[C@H](CO)N[C@H]2CN(CC)C(=O)CN2CCOCC2)cc1`, which outcome is on record?
Answer: The outcome was “inactive”.

Question: For `O=CN1CCN(C(=O)c2ccccc2F)CC1`, which outcome is on record?
Answer: Its outcome is “inactive”.

Question: For `O=C(Nc1ccc(CN2CCOCC2)cc1)c1ccc(-c2ccc(Cl)cc2Cl)o1`, which outcome is on record?
Answer: The outcome was “inactive”.

Question: For `C[C@@H]1CN([C@@H](C)CO)S(=O)(=O)c2ccc(C3=CCCC3)cc2O[C@@H]1CN(C)C(=O)c1ccc(F)cc1`, which outcome is on record?
Answer: The outcome was “inactive”.

Question: Which outcome does the source give for `COc1ccc(-c2c(-c3ccccc3)c(C(=O)C(=O)NCCCN(C)C)n3ccc4cc(OC)c(OC)cc4c23)cc1OC` here?
Answer: The outcome was “inactive”.
